The results in this text go back to PubChem BioAssay (NCI).

This is part of a sample that, as a whole, favours compounds with a hit. Of some 83,000 tested, about 20% had one in any assay.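 Cell lines were cultured in 96-well plates, exposed to a single compound concentration, and assessed for percent growth 48 hours later.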 A number with no mark means an inactive call. The source made the active and inactive calls.

The experiment concerns TK-10 renal. As to the kind of experiment: NCI-60 one-dose screen, 48 h (100 = growth as untreated, 0 = no growth, -100 = all killed). The settings on record: 10 µM unless noted. On the procedure: Growth inhibition of the TK-10 human tumor cell line is measured as a screen for anti-cancer activity. Cells are grown in 96 well plates and exposed to the test compound for 48 hours. Compounds are tested at a single concentration, which is 10^-5 M for most compounds. The reported endpoint is percent growth (GI% or GIPRCNT), where numbers from 0 - 100% represent growth inhibition, and numbers from -100% - 0 represent cell death. For example, a value of 40 represents 60% growth inhibition. A value of 0 means no net growth occurred over the course of the experiment. A value of -40 indicates 40% of cells at the beginning of the experiment died by the end of the experiment. A value of -100 means all cells are dead at the end of the experiment.
NCI-60 Human Tumor Cell Lines Screen was performed using the standard one-dose NCI protocol, which is described in more detail at https://dtp.cancer.gov/discovery_development/nci-60/default.htm.
Compounds with GIPRCNT values below 10 were considered active. Activity score was based on GIPRCNT using the following formula: […]
Score is 0 for GIPRCNT values of 100 or above, 50 for GIPRCNT values of 0, and 100 for GIPRCNT values of -100.
On to `COc1ccc2c(c1OC)CO[C@@H]2[C@H]1c2c(cc3c(c2OC)OCO3)CCN1S(=O)(=O)c1cn(C)cn1`, for which the growth is 54.1%.

Turning to `CS(=O)(=O)Nc1cncc(-c2ccc3ncnc(Nc4cncc(Cl)c4)c3c2)c1`, the growth was 65.2%.

Turning to `COc1ccc2c(c1)c(-c1nc(-c3c[nH]c4ccncc34)cs1)cn2C`, the growth was 43.4%. As for `NS(=O)(=O)c1ccccc1NC(=O)Nc1nc2ccccc2s1`, the figure is 153%; as for `N#Cc1c(-c2ccccc2)[nH]c2ncc(-c3ccccc3)n2c1=O`, 120%; as for `N#Cc1c(-c2ccc(Cl)cc2)nc(NN2C(=O)c3ccccc3C2=O)nc1N1CCOCC1`, 100%. As for `COc1ccc(C2=C(Nc3ccc(C(=O)Nc4ccccc4)cc3)C(=O)N(C)C2=O)cc1`, the figure is 95.4%; as for `CC(C)=CCCC(C)c1ccc(C)c2c1OCN(CCCCCO)C2` (stereo not given), 73.7%; as for `N#Cc1c(-c2ccc(Cl)cc2)c(C#N)c2c(C#N)c(N)nn2c1N`, 83.8%. Under `CN1CCN(c2cc(Nc3cc(C4CC4)[nH]n3)nc(Nc3ccc(CC(=O)NCc4cccc(F)c4)cc3)n2)CC1` stands 34.5%; under `OCCn1cc(-c2nc(-c3c[nH]c4ncccc34)cs2)c2ccccc21`, 82.5%. As for `N#CSCC1CC(O)(c2ccccc2)CC(c2ccc(F)cc2)O1` (stereo not given), the growth is 59.7%. As for `Cn1c(I)c(C#CCO[Si](C)(C)C(C)(C)C)c(=O)[nH]c1=O`, the figure is 92.7%. As for `Nc1n[nH]c2ccc([C@H]3[C@@H]4C5CCC(C5)[C@@H]4c4c(ccc5[nH]ncc45)N3S(=O)(=O)C3CC3)cc12` (stereo not given in full), the figure is 61.7%; as for `O=C(Nc1ccc(Oc2cccc(Cl)c2)c(Cl)c1)c1cnccn1`, 56.4%. For `COc1ccc(-c2ccc(=O)oc2-c2cc(OC)c(OC)c(OC)c2)cc1O`, the growth was 68%. As for `CCCCNC(=O)Oc1ccc(/C(=C(/C)Cc2ccc(OC)cc2)c2ccc(OCCN3CCCC3)cc2)cc1`, the growth was 81.2%. As for `O=C(O)c1cn(C2CC2)c2cc(N3CCN(C(=O)N(c4ccccc4)c4nc(-c5ccccc5)cs4)CC3)c(F)cc2c1=O`, the figure is 38.3%; as for `CCOC(=O)c1cc2c(n1C)-c1nc(NC(C)=O)sc1CCC2`, 138%; as for `O=C(CSc1nc2sc3c(c2c(=O)n1-c1ccccc1)CCCCC3)N/N=C/c1cccc([N+](=O)[O-])c1`, 96.2%. As for `COc1cc(OC)c(/C=C/C(=O)c2c(OC)cccc2OC)c(OC)c1`, the figure is 33.5%; as for `COCCn1cc(-c2csc(-c3cn(C)c4ccc(Br)cc34)n2)c2cccnc21`, 61.5%; as for `O=C1NC(=O)C(Cc2ccc(OCc3ccc(-c4ccc(Cl)cc4Cl)cc3)cc2)S1` (stereo not given), 72.9%. Under `Oc1c(Br)cc(Br)c2ccc(Cn3cc(-c4ccc(C(F)(F)F)cc4)nn3)nc12` stands 99.1%; under `CC(=O)O[C@@H]1C[C@]2(C(C)C)O[C@@]1(C)[C@@H]1CCC(C)=C1[C@@H]2OC(=O)/C=C/c1ccccc1`, 95.4%. In the case of `COC(=O)c1nc(-c2ccccc2)oc1S(=O)(=O)Cc1ccccc1`, the growth was 5.41% (active). As for `CCOC(=O)n1ccn(C)c1=S`, the figure is 98.6%; as for `O=C(Nc1ccccc1O)c1ccc(CNC(=O)c2sccc2Nc2ccnc(C(F)(F)F)c2)cc1`, 4.53% (active). Under `CCN1CCN(C(=O)[C@]23CCC(C)(C)C[C@@H]2C2=CC[C@@H]4[C@@]5(C)CCC(=O)C(C)(C)[C@@H]5CC[C@@]4(C)[C@]2(C)CC3)CC1` stands 80.4%; under `CN(C)CC1CCC(CN(C)C)C1=O` (stereo not given), 92.1%.

Turning to `O=CN1N=C(c2cccc(Nc3ccnc4cc(Cl)ccc34)c2)CC1c1ccccc1` (stereo not given), the growth was 32.2%. `Cn1cc(-c2ccc3nc(-c4ccc(CC(=O)ONc5cc(C(C)(C)C)on5)cc4)cnc3c2)cn1`: the growth is 21.3%. As for `O=c1[nH]c(-c2ccccc2)nc2sc3cc(O)ccc3c12`, the figure is 99.9%. As for `NC(N)=NCCCCCNc1noc(Cc2c[nH]c3cc(Br)ccc23)n1`, the figure is 75.4%; as for `Cn1ccc(=O)c(C(=O)Nc2nsc3ccc([N+](=O)[O-])cc23)c1`, 50%; as for `CSc1nc(N)c(NS(=O)(=O)c2ccc(C(C)=O)cc2)c(=O)[nH]1`, 119%. Turning to `N#CC1=C(N)Oc2c(ccc3ccccc23)C1c1ccccc1` (stereo not given), the growth is 46.8%. Under `CN1C(=O)/C(=C\c2nc([P+](c3ccccc3)(c3ccccc3)c3ccccc3)c(N3CCOCC3)o2)SC1=S` stands 106%; under `Cc1ccc(NC(=O)c2sc3nc(C)c(Br)c(C)c3c2N)cc1`, 50.7%; under `C/C(=N\O)c1ccc(Cl)cc1`, 107%.
